Screening data (PubChem)
F508del corr = CFTR F508del correction in bronchial cells; CFBE cells, YFP halide quenching; stimulated with forskolin plus potentiator P3; % fluorescence drop versus neutral controls; activity (quench increase), % at 7.58 µM; hit rate 0.36% among 350,000; AID 720511;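 active = mean added fluorescence quench of at least 8% versus neutral control, with both replicates also reaching 8%; inconclusive = only one of the mean or replicate conditions met; inactive = mean below 8% and not both replicates reaching 8%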;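 also: cells transiently co-express mutant CFTR-F508del with the halide-sensitive YFP; corrector assay measuring rescue of mutant channel to the surface after 24 h compound exposure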
697 NFkB inh = inhibitors of the PMA/ionomycin-induced NF-kB reporter in 697 B cells. hit rate 0.33% among 330,000. inhibition, % at 4 µM. 697 B-cell NF-kB luciferase reporter, 16 h. AID 435022; in the data active = inhibition above about 35%
HIF act = HIF pathway transcriptional activation; U2OS HRE-luciferase reporter, luminescence; normalized: DMSO 0%, desferrioxamine 100%; activation, % at 7.5 µM (by protocol); hit rate 0.32% among 300,000; AID 1910;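 active = mean activation of at least 10% of the iron chelator positive control signal, with at least half of replicates also reaching 10%; inconclusive = mean and replicate majority disagree about reaching 10%; inactive = mean and most replicates under 10%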
Jurkat NFkB inh = inhibitors of the PMA/ionomycin-induced NF-kB reporter in Jurkat cells. hit rate 0.53% among 330,000. AID 435003. PMA/ionomycin-induced NF-kB luciferase reporter, luminescence. inhibition, % at 4 µM; in the data active = inhibition above about 50%
Jurkat NFkB conf = lowers PMA/ionomycin-induced NF-kB signal in Jurkat cells. shares compounds with Jurkat NFkB inh. Jurkat NF-kB luciferase, 16 h. inhibition, % at 4 µM. hit rate 27% among 2,700. AID 435020;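 active = inhibition reaching about 45% at 4 µM in either replicate, limit read from the data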;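 also: plate controls were PMA/ionomycin stimulated DMSO wells for no effect and unstimulated DMSO wells for full effect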
An asterisk follows results filed as active; u = inconclusive; x = not tested or not shown. An excerpt weighted towards active compounds, which were near 0.93% of everything screened.

SMILES	F508del corr	697 NFkB inh	HIF act	Jurkat NFkB inh	Jurkat NFkB conf
O=C(C[C@@H]1C=C[C@H](NC(=O)c2ccccc2)[C@@H](CO)O1)NCc1ccncn1	-2	x	x	x	x
COc1ccc(C2CC(c3cccc(F)c3)=NN2c2ccc(S(N)(=O)=O)cc2)cc1 (stereo not drawn)	-3	15	x	x	x
CN1CCN(c2ccccc2NC(=O)c2ccc(-c3ccc(Br)cc3)o2)CC1	x	-88	1	50*	12
Cc1noc(C)c1NC(=O)Nc1ccc2c(c1)C(=O)N([C@H](C)CO)C[C@@H](C)[C@@H](CN(C)C(=O)Nc1ccc(F)cc1)O2	2	x	x	x	x
Cc1cc(C)cc(C(=O)Nc2ccc(N3CCCC3)cc2)c1	0	-128	5	-160	1
COc1ccccc1C(=O)N1CCN(c2cccc(Cl)c2)CC1	x	-35	-1	56*	33
CN(C)C(=O)c1cccc(-c2ccc(C3[C@@H]4CN(S(=O)(=O)c5ccccc5)C[C@H]3N4)cc2)c1 (stereo partly drawn)	3	x	x	x	x
COc1ccc(-c2coc3cc4oc(=O)cc(-c5ccccc5)c4cc23)cc1F	x	-10	0	67*	29
O=C(NCCN1CCOCC1)c1sc2cc(Cl)ccc2c1Cl	-1	9	1	-8	x
Cc1ccc(C2=Nc3ccccc3N=C(C(Cl)Cl)C2)cc1	-1	-149	0	-162	-91
COc1cc(/C=C2\SC(=S)N(CCC(=O)Nc3ccc(O)cc3)C2=O)cc(OC)c1OC	-1	-19	0	-1	x
O=C(Nc1ccccc1)c1nc2ccccc2s1	-1	-131	0	-205	-96
CCCCCCCn1c2c(c(=N)c3c1CCC3)CCCC2	-3	x	0	x	x
O=C(c1ccc(F)cc1)C(CN1CCOCC1)c1ccccc1 (stereo not drawn)	-1	-137	3	53*	12
O=C(C[C@@H]1CC[C@H](NC(=O)CC2CC2)[C@H](CO)O1)NCc1ccccc1	1	x	x	x	x
COc1ccc2c3c([nH]c2c1)[C@@H](CO)N(Cc1ccncc1)CC31CN(C(=O)Cc2ccncc2)C1	2	x	x	x	x
Cc1noc(C)c1NC(=O)Nc1ccc2c(c1)CC(=O)N([C@H](C)CO)C[C@H](C)[C@@H](CN(C)Cc1ccc(C(F)(F)F)cc1)O2	1	x	x	x	x
Oc1ccccc1-c1nc(NC2CCCC2)c2ccccc2n1	3	-14	0	4	x
COc1ccc(NS(=O)(=O)c2ccc(-c3cnc(C4CC4)o3)cc2)cc1OC	4	17	-1	57*	68*
CCOc1ccc(-c2ccc(SCC)nn2)cc1	-1	-237	x	-224	-88
CC/C(=N\NC(=O)c1csc(C)c1C)c1cccs1	x	-157	3	-157	-29
Cc1ccccc1OCC(O)CNC1CCC(NCC(O)COc2ccccc2C)CC1 (stereo not drawn)	-5	26	-1	97*	35
CN1CCSc2ccc(C(=O)Nc3cccc(F)c3)cc21	-1	-1	2	-153	-15
C/C=C/c1ccc2c(c1)O[C@H](CN(C)C(=O)NCCC)[C@H](C)CN([C@@H](C)CO)S2(=O)=O	2	x	x	x	x
CCn1ncc(C2=NOC(C(=O)NCc3ccccc3)C2)c1C (stereo not drawn)	x	18	0	74*	46
SMILES	F508del corr	697 NFkB inh	HIF act	Jurkat NFkB inh	Jurkat NFkB conf
Cc1ccc(OCc2ccc(Br)cc2)c([N+](=O)[O-])n1	0	-158	3	-164	-106
CN1c2ccc(Br)cc2[C@@H]2[C@@H](CCN2C(=O)Nc2ccccc2F)[C@@H]1CO	1	x	x	x	x
O=c1c(-c2ccc(O)cc2)coc2cc(O)cc(O)c12	3	-175	3	-63	x
COc1ccccc1S(=O)(=O)N1CC[C@H]2[C@H](CO)Nc3ccc(-c4cccc(C#N)c4)cc3[C@H]21	0	x	x	x	x
Cc1ccnc(NC(=O)Nc2ccc(Br)cc2Cl)c1	x	-225	1	-157	-101
C[C@@H]1CN([C@H](C)CO)S(=O)(=O)c2ccc(-c3cccc(F)c3)cc2O[C@H]1CN(C)S(=O)(=O)c1ccccc1	2	x	x	x	x
COc1ccc(-c2csc(-c3cccs3)n2)c(OC)c1	-2	-119	5	-186	-131
O=C(Nc1ccc2c(c1)OCO2)N[C@@H]1CC[C@H](CCNC(=O)C2CCOCC2)O[C@H]1CO	0	x	x	x	x
COc1ccc(/C=C/c2cccc[n+]2C)c(O)c1	1	-38	-2	-28	x
COc1ccc(C(=O)Nc2ccccc2C(=O)N/N=C/c2ccccn2)cc1OC	8	-67	19*	56*	-21
COc1cccc(/C=N/NC(=O)CSc2ccccc2C)c1OC	x	17	0	5	x
C=CC[C@H](O)c1ccc(O)c(F)c1	0	x	x	x	x
C[C@@H]1CN([C@@H](C)CO)C(=O)Cc2cc(NC(=O)Nc3cccc4ccccc34)ccc2O[C@@H]1CN(C)C(=O)Nc1ccccc1	2	x	x	x	x
C/C=C/c1cnc2c(c1)C(=O)N([C@H](C)CO)C[C@@H](C)[C@H](CN(C)Cc1ccc(F)cc1)O2	-2	x	x	x	x
COC(=O)c1sc2nc3c(cc2c1N)CCCC3	-1	-97	6	-153	-27
N/C(=N\OC(=O)c1ccc(Br)cc1)c1ccccc1	x	-178	1	-163	-103
CCOc1ccccc1CN1CCN(Cc2cc(=O)c3ccccc3[nH]2)CC1CCO (stereo not drawn)	1	-13	2	51*	17
Cc1cccc(N2CCN(C(=O)c3c(-c4ccccc4)noc3C)CC2)c1C	15*	-51	0	68*	41
COc1cccc(CN2CC3(CN(C(C)=O)C3)c3c(n(C)c4cc(OC)ccc34)[C@H]2CO)c1	0	x	x	x	x
COc1ccc(CNC(=O)c2csc(Cc3ccccc3)n2)cc1	x	-11	2	-34	x
CCOC(=O)c1ccc(NC(=O)N2CCc3ccccc3C2)cc1	-1	-52	1	-22	x
O=C(C[C@H]1CC[C@H](NC(=O)c2cccc(F)c2)[C@H](CO)O1)NCCN1CCCC1	-2	x	x	x	x
COc1ccc(NS(=O)(=O)c2cc(NC(=O)c3sccc3C)ccc2N2CCOCC2)cc1	6	-11	3	50*	2
CCCNC(=O)N(C)C[C@H]1Oc2ncc(-c3ccccc3)cc2C(=O)N([C@H](C)CO)C[C@@H]1C	0	x	x	x	x
CCOc1ccc2oc(C(=O)O)c(C)c2c1	-2	25	0	13	x
SMILES	F508del corr	697 NFkB inh	HIF act	Jurkat NFkB inh	Jurkat NFkB conf
Cc1c(C(=O)OCC(C)C)[nH]c2c1C(=O)CC(c1cccs1)C2 (stereo not drawn)	x	-19	0	51*	49
COc1ccc(-c2nc(-c3ccc(Br)cc3)no2)c(OC)c1	x	-139	1	-190	-79
COc1cccc(/C=C/C(=O)Nc2ccc3c(c2)OCCO3)c1OC	-1	-52	-3	-183	-108
COc1ccccc1C(=O)Nc1ccc(S(=O)(=O)Nc2cc(C)on2)cc1	x	26	0	2	x
COc1ccccc1NC(=O)CCCC(=O)OCC(=O)c1ccc(F)cc1	-1	-1	0	-2	x
O=C(C[C@@H]1CC[C@@H]2[C@H](COC[C@@H](O)CN2C(=O)Nc2cccc(F)c2)O1)NCc1ccccc1Cl	-1	x	x	x	x
